# From PubChem BioAssay AID1159580 (chemical genetic matrix, 2015)
# Several values for one entry are separate records, joined by “and”; a condition that tells them apart may be missing. Equal entries are not always repeated. Hit rate of the full screen: of about 5,500 compounds, about 2,000 (36%) were called active. Not shown: some 18% with an inconclusive outcome. The list shows a part of the results. A number with no mark means an inactive call. Rule as the data show it: active = normalized growth mostly below about 0.91 (no sharp cut-off); inconclusive = no clear call, values can overlap the other calls; inactive = mostly above about 0.92.
# Assay: chemical genetic growth profiling, strain panel (AID 1159580);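 also: tested at 20 µM; growth read once vehicle control cultures reached saturation at 30 °C; 1 = growth at the plate median or of vehicle wells; lower values mean less growth of the strain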
# Details: S. cerevisiae deletion strains, growth OD
smiles,measurement,setting,value
CC(=O)N(O)CCCCCNC(=O)CCC(=O)N(O)CCCCCNC(=O)CCC(=O)N(O)CCCCCN,normalized growth,"locus YAL013W, strain DEP1, active compounds read low",0.997
same,normalized growth,"locus YAL021C, strain ccr4, active compounds read low",0.959
same,normalized growth,"locus YAL026C, strain drs2, active compounds read low",1
same,normalized growth,"locus YAL030W, strain snc1, active compounds read low",1
same,normalized growth,"locus YBL061C, strain skt5, active compounds read low",1
same,normalized growth,"locus YBR009C, strain hhf1, active compounds read low",1
same,normalized growth,"locus YBR021W, strain FUR4, active compounds read low",0.845 (active)
same,normalized growth,"locus YBR023C, strain chs3, active compounds read low",1.02
same,normalized growth,"locus YBR171W, strain sec66, active compounds read low",1.01
same,normalized growth,"locus YBR229C, strain ROT2, active compounds read low",1.01
same,normalized growth,"locus YBR231C, strain swc5, active compounds read low",0.967
same,normalized growth,"locus YBR279W, strain paf1, active compounds read low",0.99
same,normalized growth,"locus YCL011C, strain gbp2, active compounds read low",1.04
same,normalized growth,"locus YCL016C, strain dcc1, active compounds read low",1.03
same,normalized growth,"locus YCL029C, strain bik1, active compounds read low",1.04
same,normalized growth,"locus YCL069W, strain vba3, active compounds read low",0.994
same,normalized growth,"locus YCR088W, strain abp1, active compounds read low",1.02
same,normalized growth,"locus YDL005C, strain med2, active compounds read low",1.01
same,normalized growth,"locus YDL035C, strain GPR1, active compounds read low",0.987
same,normalized growth,"locus YDL040C, strain nat1, active compounds read low",1
same,normalized growth,"locus YDL074C, strain BRE1, active compounds read low",0.907
same,normalized growth,"locus YDL101C, strain DUN1, active compounds read low",1.01
same,normalized growth,"locus YDL185W, strain tfp1, active compounds read low",0.967
same,normalized growth,"locus YDL192W, strain arf1, active compounds read low",1.01
same,normalized growth,"locus YDR001C, strain nth1, active compounds read low",1.03
same,normalized growth,"locus YDR069C, strain doa4, active compounds read low",0.978
same,normalized growth,"locus YDR101C, strain arx1, active compounds read low",1.04
same,normalized growth,"locus YDR137W, strain rgp1, active compounds read low",1.12
same,normalized growth,"locus YDR150W, strain NUM1, active compounds read low",1.01
same,normalized growth,"locus YDR159W, strain sac3, active compounds read low",1.05
same,normalized growth,"locus YDR162C, strain NBP2, active compounds read low",0.997
same,normalized growth,"locus YDR195W, strain ref2",1.03
same,normalized growth,"locus YDR297W, strain sur2, active compounds read low",0.997
same,normalized growth,"locus YDR318W, strain mcm21, active compounds read low",1.02
same,normalized growth,"locus YDR334W, strain swr1, active compounds read low",0.998
same,normalized growth,"locus YDR335W, strain msn5, active compounds read low",0.987
same,normalized growth,"locus YDR388W, active compounds read low",1.02
same,normalized growth,"locus YDR392W, strain spt3, active compounds read low",1.2
same,normalized growth,"locus YDR502C, strain sam2, active compounds read low",1.04
same,normalized growth,"locus YEL003W, strain gim4, active compounds read low",0.961
same,normalized growth,"locus YEL037C, strain rad23, active compounds read low",0.997
same,normalized growth,"locus YEL061C, strain CIN8 (second series), active compounds read low",1.01
same,normalized growth,"locus YEL061C, strain CIN8, active compounds read low",1.01
same,normalized growth,"locus YER015W, strain faa2, active compounds read low",0.944
same,normalized growth,"locus YER016W, strain bim1, active compounds read low",1.01
same,normalized growth,"locus YER110C, active compounds read low",1.01
same,normalized growth,"locus YER111C, strain swi4, active compounds read low",0.973
same,normalized growth,"locus YER155C, strain BEM2 (second series), active compounds read low",1.06
same,normalized growth,"locus YER155C, strain BEM2, active compounds read low",1.04
same,normalized growth,"locus YER167W, strain BCK2, active compounds read low",1.05
same,normalized growth,"locus YFR010W, strain ubp6, active compounds read low",0.986
same,normalized growth,"locus YGL078C, strain dbp3, active compounds read low",1.07
same,normalized growth,"locus YGL086W, strain mad1, active compounds read low",1.01
same,normalized growth,"locus YGL167C, strain pmr1, active compounds read low",0.978
same,normalized growth,"locus YGL173C, strain kem1, active compounds read low",0.99
same,normalized growth,"locus YGL227W, strain vid30, active compounds read low",1.02
same,normalized growth,"locus YGL240W, strain doc1, active compounds read low",1.01
same,normalized growth,"locus YGL248W, strain PDE1, active compounds read low",0.987
same,normalized growth,"locus YGL253W, strain hxk2, active compounds read low",0.989
same,normalized growth,"locus YGR078C, strain PAC10, active compounds read low",0.983
same,normalized growth,"locus YGR135W, strain pre9, active compounds read low",0.994
same,normalized growth,"locus YGR252W, strain gcn5, active compounds read low",0.771
same,normalized growth,"locus YHR013C, strain ard1, active compounds read low",0.984
same,normalized growth,"locus YHR027C, strain rpn1, active compounds read low",0.94
same,normalized growth,"locus YHR030C, strain SLT2, active compounds read low",1.02 and 1.05
same,normalized growth,"locus YHR079C, strain IRE1 (second series), active compounds read low",1.02
same,normalized growth,"locus YHR079C, strain IRE1, active compounds read low",1.05
same,normalized growth,"locus YHR094C, strain hxt1, active compounds read low",1.02
same,normalized growth,"locus YHR129C, strain ARP1, active compounds read low",1.01
same,normalized growth,"locus YHR142W, strain chs7, active compounds read low",0.981
same,normalized growth,"locus YHR200W, strain rpn10, active compounds read low",1.03
same,normalized growth,"locus YIL066C, strain RNR3, active compounds read low",1.01
same,normalized growth,"locus YIL073C, strain SPO22, active compounds read low",0.95
same,normalized growth,"locus YIL125W, strain kgd1, active compounds read low",1.04
same,normalized growth,"locus YIR030C, strain dcg1, active compounds read low",1.03
same,normalized growth,"locus YJL092W, strain hpr5, active compounds read low",1.03
same,normalized growth,"locus YJL095W, strain BCK1 (second series), active compounds read low",1.01
same,normalized growth,"locus YJL095W, strain BCK1, active compounds read low",0.959 and 1.05
same,normalized growth,"locus YJL115W, strain asf1, active compounds read low",1.01
same,normalized growth,"locus YJL129C, strain trk1, active compounds read low",1.01
same,normalized growth,"locus YJL134W, strain LCB3, active compounds read low",1.01
same,normalized growth,"locus YJL154C, strain vps35, active compounds read low",1.01
same,normalized growth,"locus YJL164C, strain tpk1, active compounds read low",1.03
same,normalized growth,"locus YJL166W, strain qcr8, active compounds read low",1.02
same,normalized growth,"locus YJL168C, strain set2, active compounds read low",1.01
same,normalized growth,"locus YJL187C, strain SWE1 (second series), active compounds read low",0.975
same,normalized growth,"locus YJL187C, strain SWE1, active compounds read low",0.987
same,normalized growth,"locus YJR043C, strain POL32, active compounds read low",1.02
